Pf Dd2 inh = Plasmodium falciparum Dd2 growth inhibition; P. falciparum Dd2 growth, SYBR Green, 72 h; Potency, µM (titrated, usually from 28.9 µM), for the others: at the top dose activity, negative = inhibition, actives largely listed as inhibitors; 120,000 tested, 4.3% active; active means well fitted inhibition curve with a large enough effect;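 further: plate controls were DMSO vehicle for no effect and reference drug for full effect; nearly all actives have a fitted effect of over 65% in size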
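Readout: SYBR Green fluorescence, 485 nm excitation, 535 nm emission, after ~16 h lysis at 37C. Before that, Dd2-infected red cells (2.5% hematocrit) grew 72 h with compound, 29 uM top final concentration.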
* = called active by the depositor; i = inactive; [ ] = another dose, or the depositor's remark. The sample as a whole holds a higher share of hits than the screen did. Potency means the concentration at half of the fitted maximal effect.

SMILES	Pf Dd2 inh
Cn1c([C@H]2CCN(Cc3ccccc3)C2)nc2ccccc21	i
COc1cccc(C2CNC(=O)c3nc(Cn4nc(C)c(C)c4C)[nH]c3C2)c1 (centres undefined)	10µM*
CCn1nnc2cc(C(=O)Nc3cccc(C(F)(F)F)c3)ccc21	-5.4%
CS(=O)(=O)N1CCCC1c1noc(CCC(=O)NCC2CC2)n1 (centres undefined)	-6.7%
COc1ccc(NC(=O)CCSc2nc(-c3ccc(OC)cc3)cc(C(F)(F)F)n2)cc1	-22.4%
CN1CCN(C(=O)Cc2c[nH]c3ncc(-c4cccc(OC(F)(F)F)c4)cc23)CC1	i
COCCOC1CCOC2(CCN(C(=O)c3ccc(OC)c(OC)c3)CC2)C1 (centres undefined)	i
Cc1ccccc1CN1CCc2nc(C(=O)Nc3ccccc3)oc2CC1	-14.8%[44.1 µM]
Cc1cccc(O[C@H]2COCCN(c3nc4ccccc4o3)C2)n1	-12.9%[44.1 µM]
COc1ccc(S(=O)(=O)Nc2ccc(C)n(CC(=O)NCc3ccco3)c2=O)cc1	i
CCC(c1cccs1)N1C(=O)[C@H]2CN(S(=O)(=O)c3cccc(OC)c3)C[C@H]2C1=O (some centres undefined)	-4.4%
COc1cccc(-c2nc(N3CCOCC3)cc3c2CN(CC2CC2)C3=O)c1OC	3.7%[44.1 µM]
O=C(O)c1ccc(-c2ncc3cnc(C4=CCOCC4)cn23)cc1	-18.2%[44.1 µM]
CC(C)c1nc2c(c(-c3ccc(O)cc3)n1)CN(C(=O)c1ccc(Cl)nc1)CC2	i
CC(=O)NCCc1ncc(C)n1C1CCCC1	-3.0%
O=C(Nc1ccccc1)N1CCC(Oc2ncccc2C(=O)N2CCOCC2)C1 (centres undefined)	16.0%
O=C(Nc1ccc(F)cc1)c1ccn2nccc2c1	-6.6%[44.1 µM]
CC(C)c1cccc(NC(=O)CN2C(=O)NC3(CCCCC3)C2=O)c1	i
CCN(C(=O)c1ccc2c(c1)N(S(C)(=O)=O)CC2)c1ccccc1C	i
CN(C)c1ccc(CN(C)C2CCOc3ccccc32)cc1 (centres undefined)	-20.1%[44.1 µM]
CCn1nccc1C(=O)N1CCC2(CC1)CC(N1CCN(c3ccccn3)CC1)CCO2 (centres undefined)	i
Cc1ccc(-n2nc(C)c([C@@H]3C=C[C@@H](NC(=O)CC(C)(C)CC(=O)O)C3)c2C)cc1Cl	i
COc1ccc(-c2nc(C3CC3)nc3c2CCN(Cc2ccc(C#N)cc2)CC3)cc1	7.94µM*
O=C1O[C@@H]2CN(Cc3cnc[nH]3)C[C@@H]2N1CCc1ccc(F)cc1	-22.3%
CCN(CC)C(=O)C[C@@H]1c2nc(NC(=O)c3cccs3)sc2C[C@@H]2[C@](C)(CO)[C@H](O)CC[C@]21C	3.98µM*
SMILES	Pf Dd2 inh
O=C(COc1ccccc1)Nc1ccc2nc(SCC(=O)N3CCCC3)sc2c1	11.2µM*
O=C(CC1N=C2c3ccccc3N=C(SCC(=O)Nc3ccc(F)cc3)N2C1=O)NCc1cccs1 (centres undefined)	17.5%
O=C(C1CC1)N1CCc2nc(C3CC3)nc(-c3ccc(Cl)cc3)c2C1	-0.7%
COc1ccc(NC(=O)N2CCCC(c3nc(C4CCOCC4)no3)C2)cc1 (centres undefined)	37.7%
COc1ccc(CCc2nc3nccc(-c4ccc(OC)c(OC)c4)n3n2)cc1OC	12.6µM*
CCOc1ccc(Cl)cc1CN(C)C(=O)C1CC(=O)N(CC)C1 (centres undefined)	-9.1%
Cc1ccc(Nc2ccnc(N3CC4CCC(C3)N4CC(F)(F)F)n2)cc1	10µM*
CCNC(=O)N[C@@H]1C=C[C@@H](c2c(C)nn(-c3ccc(OC)cc3)c2C)C1	10µM*
COc1ccc(NC(=O)C2=C(C)Nc3c(C(=O)Nc4ccc(C)cc4)cnn3C2c2cccc(Cl)c2)cc1 (centres undefined)	3.16µM*
COc1cc(-c2onc(C)c2C(=O)NCCC(c2ccccc2)c2ccccc2)cc(OC)c1OC	11.2µM*
COc1cc(-c2onc(C)c2C(=O)NCCc2ccc(F)cc2)cc(OC)c1OC	i
Cc1ccc(C(=O)N2CCC(N3CC(OCC4CC4)C34CCCCC4)CC2)cn1 (centres undefined)	-4.9%
COc1cccc(CNC(=O)Cn2ccn3nc(-c4ccccc4)c(CO)c3c2=O)c1	2.8%
CC(C)c1noc(C2CCCN(S(=O)(=O)c3ccccc3)CCC(=O)NCC2)n1 (centres undefined)	13.9%
COc1cc(NC(=O)Cn2c(N3CCc4ccccc4C3)nc(C)cc2=O)cc(OC)c1OC	-22.9%
COc1cc(Cl)c(C)cc1NC(=O)CN1C(=O)C(c2ccccc2)=NC12CCCC2	11.2µM*
COCC1CN(C(C)=O)CC12CCN(S(=O)(=O)c1c(C)noc1C)CC2 (centres undefined)	16.9%
O=C(O)C1CC2(CCN(C(=O)NCc3ccccc3F)CC2)CN1 (centres undefined)	-16.6%
Cc1cnc(-c2ccccc2)n1C1CCCNC1 (centres undefined)	6.31µM*
CCOC(=O)N1CCN(Cc2cccc(OCC(O)CN3CCOCC3)c2)CC1 (centres undefined)	0.7%
Cn1ccnc1C(=O)NCC(=O)N1CCCCCNC(=O)CC1c1ccccc1 (centres undefined)	-20.0%
CC(CCc1ccccc1)NC(=O)Cn1cccc1-c1nc(-c2ccccc2)no1 (centres undefined)	3.1%
CSc1ccc(-c2nc(CN3CCCC(CO)C3)c(C)o2)cc1 (centres undefined)	i
CCOc1ccc(CC(=O)NC2CCN(c3cc(-c4cccs4)[nH]n3)C2)cc1 (centres undefined)	-0.5%
Cc1ccccc1Nc1c(-c2cccs2)nc2cccc(C)n12	-1.9%
CN1CC(=O)N(C2CCCNC2)Cc2c1ncnc2N1CCC(N2CCOCC2)CC1 (centres undefined)	-0.7%
